Only some compounds are listed: those with a hit (about 2.8% of all), similar ones and a draw of the others.
FXN GAA850 act – frataxin GAA850 promoter activation; hit rate 0.56% among 360,000; activation, % at 6 µM; HEK293 lucGAA850 FXN promoter luciferase reporter, 24 h; percent of 10 µM SAHA response;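 active = activation above the average of all compounds screened plus 3 SD, cutoff fixed separately per campaign, cut at about 7.5% in these data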
esBAF inh – inhibitors of esBAF chromatin remodeling in mouse ES cells; reporter increase, % at 12.5 µM; Bmi1-luciferase knock-in reporter, 24 h; 100% = twice the neutral-well signal; hit rate 2% among 350,000; AID 602393; in the data active = activation above about 40%; inconclusive = no clear call, values can overlap the other calls;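 also: a rise in the Bmi1 reporter signal indicates esBAF inhibition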
Wnt act – activates Wnt/beta-catenin signaling in a reporter cell assay | activator, plate reader | activation, % at 9.35 µM | hit rate 1.2% among 300,000; in the data active = activation above about 30%, passing the limit was not always enough; inconclusive = no clear call, values can overlap the other calls
MITF act – activators of MITF-driven TRPM1 promoter activity in SK-MEL-5 cells; SK-MEL-5 TRPM1-promoter luciferase, 24 h; % of positive control, neutral wells = 0; activation, % at 12.5 µM; hit rate 0.75% among 300,000; AID 588334;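 active = mean activation of at least 80% with every replicate also reaching 80%; inconclusive = mean reaches 80% but some replicate falls short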
Hits are given with their value; – = inactive; ? = inconclusive; · = no result shown.

SMILES	FXN GAA850 act	esBAF inh	Wnt act	MITF act
CCOc1ccc(Nc2nc(-c3cccnc3)cs2)cc1	–	50.3	–	·
CCOC(=O)c1sc(NC(=O)c2cccs2)cc1C	–	64.5	·	–
CCOC(=O)c1c(CN2CCN(C)CC2)n(-c2ccccc2)c2cc(Br)c(O)cc12	–	·	–	–
O=C(Nc1ccccc1)C1=C[C@H](c2ccc(C(F)(F)F)cc2)C[C@H](OCCCCO)O1	–	–	–	–
O=C(NCCc1ccccc1)c1ccc(NC(=O)c2cccnc2)cc1	–	–	–	–
C/C=C/c1cnc2c(c1)C(=O)N([C@@H](C)CO)C[C@H](C)[C@H](CN(C)C(=O)Nc1ccc(C(F)(F)F)cc1)O2	·	–	·	·
COC(=O)c1sccc1-c1ccc(C(=O)Nc2cccc(Cl)c2)o1	8.3	51.3	·	·
Cc1noc(C)c1NC(=O)N(C)C[C@@H]1Oc2ccc(NC(=O)C3CCCCC3)cc2CC(=O)N([C@@H](C)CO)C[C@H]1C	·	–	·	·
O=C(c1ccc(COc2ccc(F)cc2)o1)n1cccn1	–	–	–	–
Cc1ccc(/C=C2\SC(N3CCCCC3)=NC2=O)cc1	–	42	–	–
C[C@@H]1CN([C@@H](C)CO)S(=O)(=O)c2ccc(-c3cccc(F)c3)cc2O[C@H]1CN(C)C(=O)C1CC1	·	–	·	·
O=C(Nc1cccc(C2=NCCN2)c1)Nc1cccc(C2=NCCN2)c1	–	45.5	–	–
CCOC(=O)COn1c(=O)c(-c2cc3ccccc3o2)[n+]([O-])c2ccccc21	–	52	–	·
CCOC(=O)c1sc(NC(=O)Nc2cccc(Cl)c2)cc1C	–	·	35.4	–
COc1ccc2c(c1)CC/C(=C\c1ccc(C)o1)C2=O	–	–	–	87.1
CCOC(=O)c1nn(-c2ccc3ccccc3c2)cc1O	–	51	?	133
NC(=O)c1ccccc1OCc1cccc2ccccc12	–	–	–	–
COCCC1CCCCN1C(=O)c1ccc2nc(Cc3ccccc3F)oc2c1 (stereo unspecified)	–	·	–	134
CN1CCC(N(C)C(=S)Nc2ccc(F)cc2)CC1	–	–	–	–
CC(=O)N1[C@@H]2c3ccc(C4=CCCCC4)c(=O)n3C[C@@H]2[C@@H](CO)[C@@H]1C(=O)Nc1ccccc1	·	–	·	·
c1ccc(-c2cn(CC3CCCCC3)nn2)cc1	–	65	32	–
CCNC(=O)C[C@@H]1CC[C@@H]2[C@H](COc3ccc(NC(=O)Nc4cccc(F)c4)cc3C(=O)N2C)O1	·	–	·	·
CN1c2ccc(-c3ccccc3)cc2[C@H]2[C@H](CCN2C(=O)Nc2ccccc2F)[C@H]1CO	·	–	·	·
C[C@H](O)C#Cc1ccc2c(c1)O[C@@H](CN(C)C(=O)CC1CC1)[C@H](C)CN([C@H](C)CO)S2(=O)=O	·	–	·	·
CCCC(=O)Nc1ccc2c(c1)OC[C@@H](C)N(C(=O)c1ccccn1)C[C@@H](C)[C@@H](OC)CN(C)C2=O	·	–	·	·
SMILES	FXN GAA850 act	esBAF inh	Wnt act	MITF act
O=C(NC1CCCCC1)c1ccc(-c2cccc([N+](=O)[O-])c2)o1	–	·	32	116
COc1ccccc1C#Cc1ccc2c(c1)[C@H]1[C@H](CCN1C(=O)c1ccncc1)[C@H](CO)N2	·	–	·	·
ClCCn1cnc2c(SCc3ccccc3Cl)ncnc21	–	–	–	–
CCOC(=O)c1sc(S(C)(=O)=O)c2c1CCc1conc1-2	–	·	54.8	·
C#CCSc1nnc(-c2ccc(OC)cc2)o1	–	42.8	38.4	–
CC(=O)Nc1ccc(NC(=O)CSc2cn(CC(=O)N3CCOCC3)c3ccccc23)cc1	–	–	–	–
Cc1ccc2c(CN3CC(C)CC(C)C3)cc(=O)oc2c1 (stereo unspecified)	–	–	–	–
COc1ccc(NC(=O)Nc2ccc3c(c2)[C@H]2C[C@@H](CC(=O)N4CCc5ccccc5C4)O[C@@H](CO)[C@H]2O3)cc1	·	–	·	·
C[C@H]1CCCCO[C@H](CN(C)C(=O)CCC(F)(F)F)[C@@H](C)CN([C@@H](C)CO)C(=O)c2cc(NS(=O)(=O)c3cn(C)cn3)ccc2O1	·	–	·	·
COc1ccc(C(=O)Nc2nc3ccccc3[nH]2)cc1OC	–	·	–	–
O=C(O)C[C@@H]1C[C@@H]2c3cc(NC(=O)Nc4ccc(F)cc4)ccc3O[C@@H]2[C@H](CO)O1	·	–	·	·
COC(=O)c1c(-c2ccc(S(C)(=O)=O)cc2)sc2cc(OC)ccc12	–	44.7	?	–
CCOC(CCNC(=O)c1cn(C)c(=O)c2c1c1ccccc1n2C)OCC	–	–	–	–
O=c1c2ccccc2oc2ccc(Oc3ccccc3)cc12	–	–	54	?
COc1cc2cnc(-c3ccccc3)cc2cc1OC	–	–	–	–
COc1ccc(C(CNC(=O)c2ccc(C)o2)N2CCOCC2)cc1 (stereo unspecified)	–	–	–	–
CSCCC(=O)N1CCC(n2nccc2NC(=O)c2ccc3c(c2)OCO3)CC1	–	60.8	–	–
Cc1cccc(-n2ncc3c(NCCCn4ccnc4)ncnc32)c1	–	49.0	–	·
C[C@@H]1CCCCO[C@@H](CN(C)S(=O)(=O)c2cn(C)cn2)[C@H](C)CN([C@@H](C)CO)C(=O)c2cc(NC(=O)Nc3ccc4c(c3)OCO4)ccc2O1	·	–	·	·
O=C(Nc1ccc(-c2nc3ccccc3o2)cc1)c1cccnc1	–	50	42	–
CC(=O)Oc1ccc2c(=O)c(-c3ccccc3)coc2c1	–	·	41.1	–
CN(C)S(=O)(=O)c1cccc(C(=O)Nc2ccc3c(c2)CCC3)c1	–	–	–	–
CN1CCN(S(=O)(=O)c2ccc(NN)nc2)CC1	–	–	57.0	–
CC(C)COC(=O)N(C)C[C@@H]1OCc2ccccc2-c2c(n(C)c3ccccc23)C(=O)N([C@@H](C)CO)C[C@@H]1C	·	–	·	·
COc1ccc(C/C(C)=N/NC(=S)Nc2ccccc2)cc1	–	60	–	–
SMILES	FXN GAA850 act	esBAF inh	Wnt act	MITF act
COc1cc(OC)c(NC(=O)c2cccc(F)c2)cc1Cl	–	·	–	–
COC(=O)c1c(-c2ccc(S(C)(=O)=O)cc2)sc2ccc(OC)cc12	–	59.5	46.7	106.6
O=C(NCC1CC1)[C@@H]1[C@@H](CO)[C@@H]2Cn3c(ccc(-c4cccc(F)c4)c3=O)[C@@H]2N1CC1CC1	·	–	·	·
Clc1ccc(-c2nc(Cc3ccccc3Cl)no2)cc1	–	–	·	–
O=C(Nc1ccc(F)cc1F)NC1CC1	–	·	–	–
Brc1ccc(/C=N/Nc2ccc3ccccc3n2)cc1	7.8	?	·	–
CCOc1ccc(-c2c(=O)n(OCC)c3ccccc3[n+]2[O-])cc1	–	–	–	–
c1coc(C2Nc3ccccc3-c3nc4ccccc4n32)c1 (stereo unspecified)	–	46	–	–
COc1ccc(-c2nnc(-c3ccccc3O)o2)cc1	–	–	44.4	–
CNC(=O)c1ccsc1NC(=O)c1sc2ccccc2c1Cl	–	42.8	?	–
COc1cc2sc3ccc(-c4ccc(N(C)C)nc4)cc3c(=O)c2cc1OC	·	·	43.6	·
CC(C)c1ccc(NC(=O)[C@@H]2CCC(=O)N2C2OC(=O)c3ccccc32)cc1 (stereo partly specified)	–	56.2	–	–
COc1ccc2oc(-c3ccco3)cc(=O)c2c1	–	–	38	–

High-throughput results: PubChem BioAssay, several laboratories
